HSF1 inh: HSF1 inhibitors in luciferase reporter cells, primary screen, cell-based, NIH3T3, luminescence; activity change, negative = inhibition, % at 7.5 µM (by protocol); NIH3T3-HGL HSE-luciferase, MG132-induced, luminescence 8 h; active compounds read low; actives 0.77% (n = 300,000);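 active = more than half of replicate wells show activity change below -50%, luminescence cut by over half; inconclusive = some wells, but at most half, below -50%; inactive = no replicate well below -50%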;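 note: luciferase reports HSF-1 transcriptional activity via heat shock element; 0% = median of DMSO wells and -100% = zero luminescence signal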
HSP90 refold inh: HSP90 inhibitors, primary screen, cell lysate, luminescence | inhibition, % at 5.6 µM | Rabbit reticulocyte lysate, luciferase refolding luminescence, 3 h | actives 0.91% (n = 290,000);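 active = inhibition above the screen-wide mean plus 3 SD, computed separately per campaign, cut at about 16% in these data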;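 note: 0% = DMSO wells and 100% = 60 µM geldanamycin wells; inhibitors lower the luminescence because luciferase stays unfolded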
PG9 binder: binders of HIV-1 gp120 antibody PG9, primary screen, biochemical, TR-FRET; TR-FRET gp120-PG9 antibody binding; inhibition, % at 6.7 µM; actives 0.43% (n = 360,000); AID 624416, 2012; in the data active = inhibition above about 8.5%
FXN GAA850 act: FXN promoter activators, primary screen, cell-based, luciferase luminescence, HEK293 lucGAA850 | AID 540364, 2011 | HEK293 lucGAA850 FXN promoter luciferase reporter, 24 h; percent of 10 µM SAHA response | activation, % at 6 µM | actives 0.56% (n = 360,000);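 active = activation above the average of all compounds screened plus 3 SD, cutoff fixed separately per campaign, cut at about 7.5% in these data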;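 note: 0% = DMSO wells and 100% = 10 µM SAHA wells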
AI-2 QS mod: Vibrio harveyi AI-2 quorum sensing modulators, primary screen, JMH597 strain, luminescence/OD600 ratio | Vibrio harveyi JMH597 AI-2 luminescence/OD600 ratio, 9 h; active compounds read low; strain lacks LuxN and CqsS sensors; 0 = neutral-control median | activity change, % at 7.5 µM | actives 0.4% (n = 300,000); in the data active = activity change below about -75%, passing the limit was not always enough; inconclusive = no clear call, values can overlap the other calls;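 note: luminescence divided by OD600 gain over 9 h not by final OD600 alone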
SMARCA2 act: SMARCA2 (BRM) function activators, primary screen, cell-based, luminescence, high throughput | MG213 cells, MMTV-luciferase reporter, dexamethasone, overnight | activation, % at 9.1 µM | actives 1% (n = 370,000) | AID 652017, 2013; in the data active = activation above about 7.8%;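 note: 0% = vehicle wells and 100% = reference activator wells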
JMH597 growth rt: Vibrio harveyi growth inhibition, confirmation, counter-screen for AI-2 quorum sensing project, JMH597 strain, OD600 absorbance; actives 1% (n = 750); growth inhibition, % at 7.5 µM; shares compounds with AI-2 QS mod; 9 h; lacks LuxN and CqsS sensors;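 active = every replicate shows growth inhibition above 50%; inconclusive = at least half, but not all, replicates pass that cutoff; inactive = fewer than half of replicates pass it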
BB721 const-QS lum: luminescence inhibition in constitutive-on V. harveyi, confirmation, counter-screen for LuxS inhibitor project, strain BB721, luminescence readout; shares compounds with AI-2 QS mod; Vibrio harveyi BB721 luminescence, 9 h; inhibition, % at 7.5 µM; actives 95% (n = 750); AID 2727, 2010;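 active = inhibition above about 80% in every replicate, not just on average, limit read from the data; inconclusive = at least half of replicates past the limit, but not all; inactive = fewer than half of replicates past the limit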
BB721 growth: growth inhibition of V. harveyi BB721, confirmation, cytotoxicity control for AI-2 quorum sensing inhibitors, strain BB721, absorbance OD600; growth inhibition, % at 7.5 µM; AID 2728, 2010; shares compounds with AI-2 QS mod; Vibrio harveyi BB721 growth, 9 h; actives 3% (n = 750);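 active = every replicate shows growth inhibition above 50%; inconclusive = at least half but not all replicates above 50% inhibition; inactive = under half of replicates above 50% inhibition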
AI-2 QS JMH597: Vibrio harveyi AI-2 signaling luminescence modulation – JMH597 strain, confirmation; actives 97% (n = 750); AID 2736, 2010; Vibrio harveyi JMH597 AI-2 quorum sensing luminescence, 9 h; luxN and CqsS knockout, AI-2 only; shares compounds with AI-2 QS mod; inhibition, % at 7.5 µM;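 active = every replicate shows more than 75% inhibition of signal versus neutral control wells; inconclusive = half to three quarters of replicates exceed 75% inhibition; inactive = fewer than half of replicates exceed 75% inhibition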
* marks the source's active call; other numbers are inactive results; ? = inconclusive; . = no result shown. This is a sample that favours compounds with a hit; in the whole collection about 3.4% have one here.

SMILES | HSF1 inh | HSP90 refold inh | PG9 binder | FXN GAA850 act | AI-2 QS mod | SMARCA2 act | JMH597 growth rt | BB721 const-QS lum | BB721 growth | AI-2 QS JMH597
O=C(O)c1ccc(N2C(=O)CC(N3CCN(c4cccc(Cl)c4)CC3)C2=O)cc1 (stereo not drawn) | -12 | 0 | -1 | 2 | 27 | -3 | . | . | . | .
CCCCN1C(=O)C(CC(=O)NCCCN(C)C)CC(C(=O)N(CC)CC)=C1C (stereo not drawn) | . | . | 1 | -1 | . | -3 | . | . | . | .
Cc1cc(CN(C)C(=O)CCc2nnc(Cc3cccc(C(F)(F)F)c3)o2)on1 | 11 | 4 | -1 | 4 | -7 | 7 | . | . | . | .
CC(=O)Nc1cccc(-c2ccnc3c2CC(C(=O)Nc2ccc(Cl)cc2)O3)c1 (stereo not drawn) | . | . | -1 | -2 | . | -6 | . | . | . | .
Cc1ccc(S(=O)(=O)c2ccc(C)cc2)cc1 | -1 | 4 | -1 | -2 | -92* | -1 | 1 | 98* | -23 | 100*
CC(C)=CC(=O)OCC(=O)Nc1ccc(SC(F)F)cc1 | 3 | -1 | 0 | 1 | -87* | 1 | 19 | 93* | -3 | 96*
O=C(O)c1ccc(NCc2cccc(Br)c2)cc1 | -1 | -1 | -2 | 2 | -91* | 2 | 28 | 98* | ? | 98*
O=C(C(=O)N1CCC(CNS(=O)(=O)c2cccc(C(F)(F)F)c2)CC1)c1cc2ccccc2o1 | . | . | 1 | . | . | -4 | . | . | . | .
Cc1ccc(-c2cnc3n2CCCCC3)cc1 | 4 | -2 | 0 | -1 | 12 | 2 | . | . | . | .
COc1ccc(-c2cscc2N)cc1 | . | . | -4 | . | . | -8 | . | . | . | .
Clc1ccc(-c2noc(COc3ccccc3)n2)cc1 | 17 | -3 | 0 | 1 | ? | -4 | 1 | 86* | 15 | 94*
COc1cc(/C=N/NC(=O)Cn2nnc3ccccc32)ccc1O | 2 | -2 | 0 | 1 | -87* | -3 | -25 | 94* | -29 | 96*
COC(=O)c1cccc(OC[C@@H](O)CN2CCC(C(O)(c3ccccc3)c3ccccc3)CC2)c1 | . | . | . | . | . | 0 | . | . | . | .
CCc1cccc(CC)c1NC(=O)C(NS(=O)(=O)c1cccs1)c1ccccc1 (stereo not drawn) | -14 | 3 | -5 | -1 | 15 | -5 | . | . | . | .
CC(C)(C)c1ccc(OCC(=O)NCc2ccco2)cc1 | -4 | 2 | 0 | 0 | ? | -2 | 24 | 88* | 10 | 94*
CCOC(=O)CCCCCC(=O)Nc1ccc2c(c1)C(=O)N([C@H](C)CO)C[C@@H](C)[C@@H](CN(C)S(=O)(=O)c1ccc(C)cc1)OCCCC[C@H](C)O2 | . | . | -1 | . | . | -2 | . | . | . | .
Cc1nc(=S)c2ccccc2[nH]1 | 2 | 5 | -1 | 5 | 26 | 1 | . | . | . | .
N/C(=N\OC(=O)CC1CCCCC1)c1cccc(Br)c1 | 19 | -2 | -1 | 1 | -80* | 0 | 22 | 96* | 28 | 96*
CCCCC(Br)C(=O)Nc1ccc(S(=O)(=O)Nc2cc(C)nc(C)n2)cc1 (stereo not drawn) | 6 | 1 | -3 | -1 | -86* | 3 | -12 | 88* | 3 | 90*
CN(C)c1ccc(C(=O)c2ccc(O)cc2O)cc1 | 15 | 2 | -4 | 1 | 25 | 6 | . | . | . | .

Compound activity as filed in PubChem.
